Measurements taken from PubChem BioAssay (NCI).
The panel holds about 79,000 compounds, 15% with a hit somewhere; the sample as a whole holds those more often. A number with no mark means an inactive call. The source made the active and inactive calls. Cut-off read from the data, not from the text of the source: active = growth inhibition above about 70%; inactive = the rest.

Columns and labels:
[1] = NCI Yeast Anticancer Drug Screen. Data for the rad50 strain (AID 155);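 note: 0% = growth of vehicle-only cultures of the same strain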; settings: S. cerevisiae rad50 strain growth inhibition; at 50.0 µM; hits give high values
How it was run: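 Inhibition values express reduced yeast growth in compound-treated cultures relative to vehicle-treated controls.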

[2] = NCI Yeast Anticancer Drug Screen. Data for the mec2-1 strain (AID 157); settings: S. cerevisiae mec2-1 strain, at 50.0 µM, hits give high values
How it was run: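 Mutant yeast (mec2-1) grown with compound; growth inhibition relative to vehicle control reported.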

[3] = NCI Yeast Anticancer Drug Screen. Data for the sgs1 mgt1 strain (AID 161);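 note: 0% = growth of cultures given vehicle only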; settings: S. cerevisiae sgs1 mgt1 strain, at 50.0 µM, hits give high values
How it was run: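 Yeast cells carrying a defined DNA-repair defect were exposed to test compounds. Growth inhibition was measured relative to vehicle-treated controls.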

[4] = NCI Yeast Anticancer Drug Screen. Data for the cln2 rad14 strain (AID 165);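 note: 0% = growth equal to vehicle treated cultures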; settings: S. cerevisiae cln2 rad14 strain, at 50.0 µM, hits give high values
How it was run: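 Readout is yeast growth inhibition versus vehicle-treated controls, using a strain with cln2 and rad14 alterations exposed to compound.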

[5] = NCI Yeast Anticancer Drug Screen. Data for the bub3 strain (AID 167); settings: S. cerevisiae bub3 mutant strain, at 50.0 µM, hits give high values
How it was run: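 Steps: expose the mutant yeast strain to compound; grow alongside vehicle-treated cultures; measure growth; express inhibition against the vehicle cultures.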

[6] = NCI Yeast Anticancer Drug Screen. Data for the mlh1 rad18 strain (AID 175); settings: S. cerevisiae mlh1 rad18 strain growth inhibition; at 50.0 µM; hits give high values
How it was run: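 Genetically defined yeast (DNA repair-deficient) exposed to compounds; growth inhibition determined relative to vehicle.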

SMILES | growth inhibition [1] | growth inhibition [2] | growth inhibition [3] | growth inhibition [4] | growth inhibition [5] | growth inhibition [6]
Cn1cnc([N+](=O)[O-])c1Sc1ccccc1N | -7.3% | -4.15% | 0.45% | 18.6% | -15.7% | -2.5%
COc1ccc2c(C)cc(N/N=C(\C)C=O)nc2c1 | 19.9% | 19.4% | 18.8% | 11.9% | 10.8% | -9.45%
O=C(Nc1ccc(Cl)cc1)Nc1nnc2nc(CC(=O)c3ccccc3)c(=O)[nH]n12 | 15.7% | 1.1% | 11.9% | -19% | -21.9% | 1.1%
CC(=O)On1c(-c2ccccc2-c2nc3ccccc3n2OC(C)=O)nc2ccccc21 | 10% | 14.4% | 13.4% | 8.9% | -5.05% | 2.75%
O=S1c2ccccc2S(=O)c2ccccc21 (stereo unspecified) | -0.2% | -6.25% | 1.4% | -0.55% | 0.95% | 1.15%
CC(C)OC(=O)C1=C(C(=O)OC(C)C)CCCC1 | 4.8% | 21.6% | 4.4% | 13.2% | 3.1% | 13.7%
CN1CCN(CCCNN)CC1 | 2.05% | -17.1% | -17.6% | 3.55% | -70.6% | -30.1%
N#Cc1ccc([N+](=O)[O-])n1CCO | 9.7% | 8.7% | 35% | -0.05% | 15.6% | 19.3%
Cc1ccc2c(c1)SCc1c-2[nH]c2ccccc12 | 93.2% (active) | 95.3% (active) | 95.3% (active) | 88.9% (active) | 91.8% (active) | 92.8% (active)
O=c1[nH]c(=S)[nH]c2ncn(C3OC(CO)C(O)C3O)c12 (stereo unspecified) | -13.4% | -3.85% | -8.15% | -9.6% | 5.65% | -0.6%
CC(C)(C)OC(=O)N(CCNS(=O)(=O)c1cccc2cnccc12)CCC(=O)ON1C(=O)CCC1=O | 4.7% | -0.2% | 17.8% | 14.7% | 23.3% | 6.35%
CCCCCCCCCCCCCCCCS(=O)(=O)N/N=C(/c1ccc(OC)c(OC)c1)N1CCCCC1 | -24.9% | -28.8% | 8.6% | 1.45% | -18.1% | -7%
c1ccc2c(c1)cc1n2CCc2c-1[nH]c1ccccc21 | 26.2% | 18.6% | 4.2% | 18.1% | 19.9% | 20.9%
O=[N+]([O-])c1ccccc1S(=O)(=O)c1ccccc1[N+](=O)[O-] | -26.4% | -9.45% | -14.1% | -10% | -1.5% | -21%
COc1ccc(N=Cc2ccc(C=Nc3ccc(OC)cc3OC)cc2)c(OC)c1 | 10.6% | -21.6% | 5.15% | 7.7% | -5.45% | -1.9%
CC(C)CCC[C@@H](C)[C@H]1CC[C@H]2[C@@H]3CC=C4C[C@@H]([n+]5ccccc5)CC[C@]4(C)[C@H]3CC[C@]12C | -2.45% | -9.8% | 0.95% | 8.15% | -14.1% | -7.55%
O=S1(=O)OCCOS(=O)(=O)C1S(=O)(=O)c1ccc2ccccc2c1 | 50.5% | -6.15% | 9.3% | 34.8% | 1.4% | 11.8%
CCCCc1cc(/C=N\NC(N)=O)c2ccccc2n1 | -0.6% | -14.2% | -1.1% | 1.45% | -5.35% | 18.8%
CNc1nc(N(C)C)nc(N(C)C)n1 | 25.2% | 16.9% | 15.6% | 28.9% | 26.8% | 26.6%
Cc1cc(Cl)cc(C(=O)O)c1O | 5.7% | -9.25% | 0.1% | -12.7% | -8.05% | -8%
CCSC1=C(SCC)C(=O)C(SCC)=C(SCC)C1=O | -1.25% | 16.1% | 13.9% | -22.4% | -1.65% | 15.4%

SMILES | growth inhibition [1] | growth inhibition [2] | growth inhibition [3] | growth inhibition [4] | growth inhibition [5] | growth inhibition [6]
Cc1c(C(=O)CC(=O)C(=O)NC2C3CC4CC(C3)CC2C4)[n+](=O)c2ccccc2n1[O-] (stereo unspecified) | -11.1% | 0.8% | -26.7% | 16.3% | -9.8% | -20.4%
CCOC(=O)C1SC(=S)N(c2ccccc2)C1N (stereo unspecified) | -3.75% | 14.6% | 39.8% | -11.6% | -4.45% | 11.8%
Cc1cc(C)c(C)c(CC(C)(COS(C)(=O)=O)COS(C)(=O)=O)c1C | 8.6% | 11% | 27.1% | 39.2% | 5.85% | 28.1%
ClC(Cl)(Cl)C(c1ccc(Br)cc1)c1ccc(Br)cc1 | -18.1% | -29.5% | 1.15% | -43.3% | 16.8% | -0.25%
Cc1cc2c(cc1C)NC(=O)CC(=O)N2 | -3.45% | -28.8% | -8.45% | 1.95% | -18.7% | 14.4%
COc1ccc(C(=O)c2cc(OC)c(OC)c(OC)c2)cc1OC | -21.9% | -27.2% | -13.8% | 0.3% | 7.45% | -10.4%
COC(=O)c1ccc(Cl)cc1 | 19.4% | -3.2% | -8.8% | 14.3% | 14.5% | 2.45%
C=C(Br)CN=CN(C)C | 23.6% | 1.35% | 10.9% | 1.35% | -10.1% | 23.1%
COC(=O)C1(C(C(=O)c2ccccc2)c2ccccc2)NC(=S)NC(=O)C1C#N (stereo unspecified) | -14.4% | 10.2% | -19.9% | 6.25% | -15.4% | -9.7%
CC(C)(C)c1ccc(OC(=O)NCCCCCCNC(=O)Oc2ccc(C(C)(C)C)cc2)cc1 | -5.65% | 23.9% | 4.8% | 92.3% (active) | -2.85% | -8.5%
COc1cccc(C2c3cc4c(cc3OC(N3CCCCC3)C2C)OCO4)c1OC (stereo unspecified) | 33.1% | 30.8% | 46.4% | 19.8% | 63% | 61.8%
O=C(C[N+](=O)[O-])OCc1ccccc1 | 14.8% | 22.8% | 6.4% | -18.1% | -0.4% | 4.65%
N#Cc1cccc(Br)c1 | -11.9% | -15.8% | -1% | -11.4% | -14.9% | 13.1%
O=C1c2ccccc2C(=O)N1c1ccc(Cl)cc1 | 3.5% | 9.9% | 12.6% | 1.2% | 22.8% | 6.85%
c1cncc(Cc2nc3ccccc3[nH]2)c1 | -26.9% | -2.5% | -22.9% | -11.7% | -5.1% | -34%
COC(=O)Nc1cn2cc(C(=O)c3cccs3)ccc2n1 | -2.5% | -21.5% | -9.95% | -10.5% | -42% | -53.2%
O=C1c2ccccc2C(C2c3ccccc3C(=O)c3cc(Br)ccc32)c2ccc(Br)cc21 (stereo unspecified) | 4.25% | -35.1% | -9.5% | -48.9% | -14.1% | -18.2%
CCCCNC(=S)/N=C/c1c(O)c2ccccc2[nH]c1=O | -39.7% | -15.2% | -52.9% | -18.9% | 3.9% | -41%
CCCO/N=[N+](\[O-])N(CC)CC | -7.7% | -17.4% | 7.5% | 13.8% | -0.8% | -1.45%
CCCCN(Cc1ccccc1)C(=O)Nc1ccccc1 | 4.5% | 30.1% | 33.1% | -8.1% | 39% | 1.2%
